GLP1R inv ag: qHTS of GLP-1 Receptor Inverse Agonists (Inhibition Mode); 410,000 tested, 1.6% active; Glucagon-like peptide 1 receptor (Homo sapiens), P43220; HEK293 GLP-1R CRE-luciferase, luminescence, 24 h; GLP-1R form is constitutively active; Potency, µM (titrated, usually from 38.3 µM), inactives show top-dose activity change, negative = inhibition, most hits filed as inhibitors; further: on the % scale 0 is the no-effect control and ±100 the full control effect; nearly all actives have a fitted effect of over 55% in size
Target sequence (P43220 whole entry, looked up): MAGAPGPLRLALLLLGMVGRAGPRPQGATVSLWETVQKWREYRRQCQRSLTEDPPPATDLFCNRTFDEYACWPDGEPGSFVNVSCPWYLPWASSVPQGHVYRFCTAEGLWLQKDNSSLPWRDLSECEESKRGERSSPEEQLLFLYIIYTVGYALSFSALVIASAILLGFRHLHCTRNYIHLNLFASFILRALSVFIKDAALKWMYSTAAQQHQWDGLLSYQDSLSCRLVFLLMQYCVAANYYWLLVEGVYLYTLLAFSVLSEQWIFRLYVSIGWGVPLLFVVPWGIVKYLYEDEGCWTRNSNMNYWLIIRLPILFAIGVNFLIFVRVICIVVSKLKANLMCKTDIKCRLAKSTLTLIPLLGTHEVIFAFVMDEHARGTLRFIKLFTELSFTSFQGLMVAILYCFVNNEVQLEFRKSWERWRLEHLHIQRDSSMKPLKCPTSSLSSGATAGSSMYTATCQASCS
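HEK293 cells stably co-expressing a cAMP-responsive luciferase reporter and constitutively active GLP-1R were seeded, incubated 12 h, then exposed to compounds for 24 h at 37 C. Luminescence was read 12 min after detection reagent; inverse agonists lower signal.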
HEK293 tox: qHTS of GLP-1 Receptor Inverse Agonists: Cytotox Screen | Potency, µM (top dose mostly 38.3 µM), for inactives: at the highest dose activity change, negative = inhibition, actives largely listed as inhibitors | AID 624418, 2012 | HEK293 cAMP-luciferase reporter cells, luminescence, 24 h | 410,000 tested, 0.13% active;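 further: loss of luciferase light is scored as toxicity; on the % scale 0 is the no-effect control and ±100 the full control effect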
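To flag toxic compounds, the library was rerun on cells for 24 hr at 37 deg C and 5% CO2. Viability-linked luminescence was captured 12 min after adding luciferase detection reagent.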
IDH1 R132H inh: qHTS for Inhibitors of mutant isocitrate dehydrogenase 1 (IDH1): qHTS; 390,000 tested, 0.093% active; IDH1-R132H enzyme, NADPH consumption, diaphorase/resazurin fluorescence; Potency, µM (doses to about 76.6 µM), without a hit: at the highest dose activity change, negative = inhibition, actives largely listed as inhibitors; AID 602179, 2012; further: on the % scale 0 is the no-effect control and ±100 the full control effect; nearly all actives have a fitted effect of over 65% in size
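IDH1-R132H (0.5 ug/mL) preincubated 30 min with compound, then NADPH (0.016 mM) and alpha-KG (2 mM) added; 80 min at RT, pH 7.5. Remaining NADPH coupled via diaphorase/resazurin to fluorescence (540/590 nm); concentration-response curves normalized to no-enzyme control.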
TrxR1 inh: qHTS Assay for Inhibitors of Mammalian Selenoprotein Thioredoxin Reductase 1 (TrxR1): qHTS; Potency, µM (doses to about 114 µM), inactives show at the highest dose activity change, negative = inhibition, actives largely listed as inhibitors; recombinant rTrxR1, NADPH fluorescence consumption, selenite substrate; 390,000 tested, 1% active; Thioredoxin reductase 1, cytoplasmic (Rattus norvegicus), O89049; further: on the % scale 0 is the no-effect control and ±100 the full control effect; nearly all actives have a fitted effect of over 65% in size
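Rat TrxR1 (90 nM in the dispensed reagent) was pre-reduced with 400 uM NADPH for 5 min at room temperature, then incubated with compound for 15 min. After 400 uM selenite was added, NADPH fluorescence (Ex 340/Em 450 nm) was followed for 8 min.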
GLP-1R agonist: qHTS of GLP-1 Receptor Agonists; Glucagon-like peptide 1 receptor (Homo sapiens), P43220; HEK293 GLP-1R CRE-luciferase, luminescence, 4-6 h; cells express a hypersensitive GLP-1R form; Potency, µM (doses to about 45.6 µM), for inactives: top-dose activation, usual class: activators; 380,000 tested, 0.007% active; AID 624172, 2012; further: % of control where 0% means no effect
TrxR1 substrate: qHTS Assay for Substrates of Mammalian Selenoprotein Thioredoxin Reductase 1 (TrxR1): qHTS; purified TrxR1 substrate turnover, NADPH consumption readout; Potency, µM (titrated, usually from 114 µM), for the others: top-dose activity change, negative = substrate turnover; 390,000 tested, 0.01% active; AID 588456, 2011; further: on the % scale 0 is the no-effect control and ±100 the full control effect; nearly all actives have a fitted effect of over 50% in size
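Rat TrxR1, dispensed at 90 nM, was prereduced with 400 uM NADPH (final) for 5 min at ~22 deg C, then incubated with compound 15 min before 400 uM selenite. A first-read NADPH fluorescence drop versus no-compound background flagged substrates.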
Active calls of the source: *; ? = inconclusive; nt = not tested or not shown; [ ] = another dose, or the depositor's remark. Sampled rows, rich in hits. Any-hit rate of the full collection: about 2.7%. The call rests on the fitted dose curve; in most records, active means well fitted curve in the direction sought with a large enough effect; inconclusive means small, poorly fitted or top-dose-only effect, or another doubt; inactive means no such curve, though single readings can be large; an effect the other way counts as inactive or inconclusive. Potency means the concentration at half of the fitted maximal effect.

SMILES	GLP1R inv ag	HEK293 tox	IDH1 R132H inh	TrxR1 inh	GLP-1R agonist	TrxR1 substrate
Cc1cc(Sc2nnc(/N=C/N(C)C)s2)c2ccccc2n1	3.2µM*	-7%	0%	2.5µM*	-5%	-3%
COc1ccc(OCCOC(=O)CN2C(=O)NC3(CCCC3)C2=O)cc1	-16%	0%	-6%	-4%	3%	-2%
COc1ccc(/C=C2\SC(=S)N(CCC(=O)Nc3ccc(O)cc3)C2=O)cc1	-5%	-23%	1%	13%[57.1 µM]	-5%	-5%[57.1 µM]
c1ccc(-c2nc3nc4ccccc4nc3n2Cc2ccco2)cc1	?	-9%	10%	32µM*	2%	9%[57.1 µM]
CCOC(=O)c1c(-c2ccc(C)o2)csc1NC(=O)CSc1nnc(C)s1	1%	11%	9%	8.9µM*	19%	-2%
CC1(C)CC(NC2C3CC4CC(C3)CC2C4)CC(C)(C)N1 (configuration not stated)	3.2µM*	?	2%	12%[57.1 µM]	6%	5%[57.1 µM]
CCC1Sc2ccccc2N(CC(=O)NCc2ccc(C)cc2)C1=O (configuration not stated)	?	5%	-3%	18%[57.1 µM]	nt	1%[57.1 µM]
CC(=O)c1cccc(N(C(=O)c2ccco2)C(C(=O)NC2CCCC2)c2cccs2)c1 (configuration not stated)	?	-5%	0%	-12%	6%	?
CC(C)NC(=O)c1ccc(CSCc2ccccc2Cl)o1	8.9µM*	-20%	10%	7%	12%	2%
Cc1cccc(C(=O)N2CCC(N3CCN(Cc4ccc(F)cc4)C(=O)C3=O)CC2)c1	-9%	1%	-9%	-1%[57.1 µM]	nt	-3%[57.1 µM]
COc1ccc(N(CC(=O)Nc2cc(Cl)ccc2OC)S(=O)(=O)c2c(C)noc2C)cc1	4.5µM*	-26%	1%	14%[57.1 µM]	10%	3%[57.1 µM]
Cc1cccc(NS(=O)(=O)c2ccc3[nH]c4c(c3c2)CCCCCC4)c1	8.9µM*	?	17%	21%[57.1 µM]	nt	5%[57.1 µM]
CCCCN(C(=O)c1ccc2c(c1)OCO2)c1ccccc1	10µM*	5%	-2%	3%[57.1 µM]	12%	0%[57.1 µM]
CCn1cc(C(=O)NCc2ccc(C)o2)c2cc(OC)c(OC)cc2c1=O	0%	0%	6%	22µM*	16%	-1%
Cc1ccc2cc(C=C(C#N)C#N)c(N3CCCCC3)nc2c1	0%	-3%	1%	1µM*	12%	-5%
Cc1nc2c(-c3ccc(Cl)cc3)cnn2c(N)c1-c1ccc(F)cc1	?	3%	-5%	20%	-2%	57%
CCCn1cc(S(=O)(=O)c2ccc(C)c(C)c2)c(=O)c2cc(F)c(N3CCCCC3)cc21	-2%	2%	6%	16%	nt	-2%
O=C(C[n+]1csc2ccccc21)c1ccc(O)c(O)c1	nt	nt	nt	33%	nt	0%
CCC(=O)c1ccc(OCc2ccc(C(=O)c3ccccc3)cc2)cc1	10µM*	18%	-1%	6%[57.1 µM]	0%	-6%[57.1 µM]
COc1cccc(N2CCN(C(=O)c3ccc4c(Cl)c5c(nc4c3)CCCC5)CC2)c1	5%	7%	-5%	6%	-3%	-2%
COc1ccc2c(c1OC)C(=O)N1c3ccccc3C(=O)N(c3ccccc3F)C21 (configuration not stated)	?	?	1%	2%	0%	-1%
Cc1ccc2c(c1)C1CN(C)CCC1N2C(=S)NC(=O)c1ccc(Br)cc1 (configuration not stated)	11µM*	?	-3%	-16%	0%	-3%
O=C(Cn1ncc2c3ccccc3n(Cc3ccccc3)c2c1=O)N1CCCCCC1	-17%	-15%	-2%	24%	nt	8%
COC(=O)c1ccccc1NC(=O)c1c(NC(=O)c2ccco2)sc2c1CCC(C(C)(C)C)C2 (configuration not stated)	8%	14%	16%	-2%	nt	62%
CCN1C(=O)[C@H]2[C@@H](c3ccc(-c4cccc(Cl)c4)c(OC)c3)N3CCCC[C@@]3(C(=O)OC)[C@H]2C1=O	?	-21%	4%	32%[57.1 µM]	-3%	-5%
SMILES	GLP1R inv ag	HEK293 tox	IDH1 R132H inh	TrxR1 inh	GLP-1R agonist	TrxR1 substrate
COc1ccc(OCCn2nnc3sc4c(c3c2=O)CCCC4)cc1	-3%	-4%	nt	5%	nt	-5%
CCC(C)c1ccccc1NC(=O)CN(C)CCOc1ccc(Cl)cc1 (configuration not stated)	10µM*	-21%	16%	20%	12%	6%[57.1 µM]
CC(=NNC(=S)N(Cc1ccccn1)Cc1ccccn1)c1cnccn1	?	4.5µM*	2%	?	-5%	-13%
O/N=C/c1cc(Br)cc(Br)c1OCc1ccccc1	10µM*	-5%	-5%	5%[57.1 µM]	5%	2%[57.1 µM]
COc1cccc(C(=O)Nc2cc(-c3ccccc3)no2)c1	6%	0%	26%	-5%	nt	-8%
Cc1ccc2nc(N(CCCN(C)C)C(=O)c3ccc(S(=O)(=O)N(C)C)cc3)sc2c1	0%	-14%	1%	4%	-1%	3%
O=C1S/C(=C\c2ccc(N3CCOCC3)o2)C(=O)N1Cc1ccc(F)cc1	7%	-19%	2%	2.5µM*	4%	-11%[57.1 µM]
Cc1ccccc1N1Cc2ccccc2C1=O	19%	-3%	-5%	nt	8%	nt
COc1ccc(N2CCN(S(=O)(=O)CCNC(=O)c3ccc(OC(C)C)cc3)CC2)cc1	1%	6%	2%	16%[57.1 µM]	nt	1%[57.1 µM]
Cc1ccc(S(=O)(=O)c2c(C)cc(C)nc2Oc2cccc(C(F)(F)F)c2)cc1	5µM*	4%	-1%	8%	-10%	-6%
Oc1cc(CNCc2ccccc2)c(O)cc1CNCc1ccccc1	9%	-11%	-2%	79µM*	7%	-10%

From PubChem
